# From PubChem
# aSyn UTR act: Activators via SNCA 5'UTR binding, MLPCN; alpha-synuclein 5'UTR reporter, activators screen; activity score, % (tested at 7.5 µM), hits read low; 7.1% of 300,000 active; in the data active = activity score below about -60%
# A number is an active result; 0 = inactive. Only a sample is shown.
SMILES,aSyn UTR act
COC(=O)c1c(C)[nH]c(C(=O)/C=C/c2cccc(Cl)c2)c1C,-232
CCn1c2ccccc2c2cc(Nc3cc(C)nc4ncnn34)ccc21,0
N#C/C(=C\c1ccc(OCc2ccc(F)cc2)cc1)C(=O)Nc1cccc(C(=O)O)c1,-107.6
O=C(Nc1cccc(Cl)c1N1CCCC1)c1cc2ccccc2o1,-74
Cc1ccc(NC(=O)c2cc(-c3ccccc3)nn2-c2ccccc2)cc1,-98
CC1CCc2nc3sc4c(c3c(N)c2C1)CCCC4 (stereo not given),-132
COc1ccccc1C(=O)N/N=C/c1cnc2ccccc2n1,-101.6
O=[N+]([O-])c1nn(-c2ccc3c(c2)OCCO3)n(O)c1=NC1CCCCC1,-64
Cc1ccc(N2C(=O)c3n[nH]c(C)c3C2c2ccco2)cc1 (stereo not given),-65
CCN1CCN(c2cc(C)c3cc(NC(=O)c4ccc(C)c(C)c4)ccc3n2)CC1,0
Cc1oc(C(C)(C)C)cc1C(=O)Nc1ccc2c(c1)OCCO2,-179
COc1ccc(C2=NN3C(C2)c2ccccc2OC32C(=O)N(C)c3ccccc32)cc1 (stereo not given),-131
COc1ccc(CNc2nc3ccccc3n2C)c(O)c1,-133
COc1ccc(NC(=S)N2CCC(c3ccccc3)C2)cc1 (stereo not given),-169.2
O=C(NC1CCCCCC1)c1cc2c(=O)n3ccccc3nc2s1,-84.8
CC(C)(C)c1ccc(OCC(=O)N2CCCCCC2)c(Br)c1,-143.9
CCOc1ccc(C2CC(c3ccc(CC)cc3)Nc3nc(N)nn32)cc1 (stereo not given),-65
O=C(OCc1nc2ccccc2s1)c1cc2ccccc2oc1=O,-100
Nc1ccc2nc(SCC(=O)c3ccccc3)sc2c1,-75
Cc1ccc(/C=N/N2CCN(c3ccccn3)CC2)o1,-80.4
Nn1c(SCC(=O)Nc2ccc(F)cc2F)nnc1-c1cccnc1,-89
Cc1cc(NC(=O)OC2CCCCC2)ccc1[N+](=O)[O-],-190
COC(=O)c1ccccc1NC(=O)c1cc2ccccc2o1,-79
O=S(=O)(NCc1cn2ccccc2n1)c1cccs1,-64
COCC(=O)Nc1cc(C(=O)Nc2ccccc2)ccc1Cl,-78.9
SMILES,aSyn UTR act
O=C(NC(=S)Nc1cc(Cl)ccc1O)c1cccc(Br)c1,-81
CCc1ccc(-c2nnn(CCC(=O)OC)n2)cc1,0
N/C(=N\OC(=O)c1ccc(Br)o1)c1cccnc1,-143
CC(=O)OCC(=O)Nc1ccc(N=Nc2ccccc2)cc1,-143
COc1cc(/C=C(\C#N)C(=O)Nc2cccc(C(=O)O)c2)ccc1OCc1ccc(F)cc1,-90.2
CCOc1ccccc1NC(=O)/C=C/c1ccccc1[N+](=O)[O-],-88
Cc1cc(/C=C(\C#N)C(=O)NCc2ccco2)c(C)[nH]1,-64
NC(=O)c1ccc(-n2nnnc2Oc2ccccc2C(=O)N2CCOCC2)cc1,-108
O=C(Nc1ccc2c(c1)OCO2)c1cc(-c2ccccc2Cl)on1,-143
COc1ccc(OC)c(-c2cc(C(=O)Nc3c(C)nn(Cc4ccccc4)c3C)no2)c1,0
CC(=O)C(/C=N/c1cc(-c2ccc(C)cc2)nn1-c1ccccc1)=C(\C)O,-198
O=C(CCl)NC(Cc1ccccc1)c1ccccc1 (stereo not given),0
O=C1C(C=Nc2ccccc2)=C(O)c2ccccc21,-78
Cc1ccc2c(c1)C(N1CCCC1=O)CC(c1ccco1)N2 (stereo not given),-171
CN(C)/C=C/C(=O)c1cnc(-c2ccc(Cl)cc2)s1,-90
CN(c1ccccc1)c1ccc(/C=N/N2CCOCC2)cc1,-156.4
O=C(O)c1ccc(N/N=C/c2ccc3c(c2)OCO3)cc1,0
O=[N+]([O-])c1cccc(NC(=S)N2CCc3ccccc3C2)c1,-120
COc1ccc(O)c(-c2cc(-c3ccc(F)cc3)n[nH]2)c1,-121
COc1ccc(N2C(=O)C(=O)/C(=C(/O)c3ccc(C)cc3)C2c2cccnc2)cc1 (stereo not given),-61.9
Cc1nn(CC(=O)c2ccccc2Cl)c(C)c1[N+](=O)[O-],-177
CCOC(=O)/C(=N/Nc1ccc(C)cc1)S(=O)(=O)c1ccc(Cl)cc1,-142
Cc1ccn2cc(-c3ccc(Br)cc3)nc2c1,0
Cc1cc(C(=O)COC(=O)c2ccc(O)cc2)c(C)n1Cc1ccco1,-140
CS(=O)(=O)N1CCN(c2nc3ccccc3s2)CC1,-80.2
SMILES,aSyn UTR act
COc1ccccc1/C=C/C(=O)Nc1ccc2c(c1)CCC2,-151
CN(C)/C=N/c1ncc(C(=O)c2ccc3ccccc3c2)s1,-81
COCCN=c1scc(-c2cccs2)n1/N=C(\C)c1ccco1,-153.0
Cc1ccc2nc(-c3cccnc3)oc2c1,-80.2
O=[N+]([O-])c1ccc(N/N=C/c2ccccc2)c(F)c1,-151
Cc1ccc2nc(-c3ccc(NC(=O)c4ccco4)cc3)[nH]c2c1,-163
OC1CCCN(c2c3c(nc4cc(-c5cccc(F)c5)nn24)CCCC3)C1 (stereo not given),-98.5
CCn1c(C)c(/C=N/Nc2nc3ccccc3s2)c2ccccc21,-170
O=C(Nc1ccccc1)c1ccc(-c2ccc([N+](=O)[O-])cc2)o1,-98
Cn1cccc1/C=N/NC(=O)c1sc2ccccc2c1Cl,-80
CC(C)(C)NC(=O)C(=O)NNC(=O)c1cccc(F)c1,-89
CCc1ccc2oc(-c3ccc(OC)cc3)cc(=Nc3c(C)n(C)n(-c4ccccc4)c3=O)c2c1,-77.3
N#C/C(=C\c1ccc(OCc2ccccc2)cc1)C(N)=O,-92
C/C(=N\NC(=O)c1ccccc1O)c1ccc(NC(=O)Cc2ccccc2)cc1,-70.9
COc1ccccc1OCC(=O)Nc1ccc2c(c1)OCCO2,-89.2
O=C(Nc1nccs1)c1csc2c1CCCC2,-129
O=C1C2=C(c3ccccc31)[N+](=O)[C@@H]1CCCC[C@@H]1N2[O-],-94
Cc1ccc(C2CCN(C(=S)NC(C)(C)C)C2)cc1 (stereo not given),-92.9
Cc1ccc(Cn2ncn(-c3ccccc3)c2=O)cc1,-73.8
COc1ccc(/C=C2\CCC/C(=C\c3ccc(OC)c(OC)c3OC)C2=O)c(OC)c1OC,-71
O=C1OCCC1Sc1nnc(-c2ccc3c(c2)OCO3)o1 (stereo not given),0
Cc1snc(SCC(=O)c2ccc(F)cc2)c1C#N,-124
Cc1cc(N/C=C/C(=O)c2cccs2)ccc1F,-250
CCC(=O)Nc1cccc(NC(=S)NC(=O)c2ccccc2)c1,-183.0
Cc1cc2oc(=O)cc(CN(C)Cc3ccccc3F)c2cc1Cl,-80
SMILES,aSyn UTR act
Cc1nn(-c2ccccc2)c(C)c1/C=N/NC(=O)c1cccs1,-68
COc1ccc(C(=O)Nc2ccccc2C(=O)Nc2ccccc2C(=O)O)cc1,-98
CSc1cccc(NC(=S)Nc2cc(C)ccc2C)c1,-139.5
COc1ccc(/C(O)=C/c2nc3ccccc3n(-c3ccccc3)c2=O)cc1,-84
CC(O)CN=c1cc(-c2ccccc2)oc2ccc(Cl)cc12 (stereo not given),-239
COc1ccc(C(=O)Nc2cc(OC)cc(OC)c2)cc1,-62
Cc1cc2sc3ccc(C#CC4(O)CCCCC4)cc3c(=O)c2cc1C,0
Cc1ccc(Nc2ncccc2C(N)=O)cc1,-138.8
Cc1ccccc1-c1nnn(Cc2ccc(F)cc2Cl)n1,-86
O=C(COC(=O)c1ccc(O)cc1O)c1ccc(Cl)cc1,-96
